One may read the inhibition as the relative decrease from the control value, in per cent.

This passage reports inhibition results from PubChem BioAssay AID1626 (SRMLSC, 2009).

Hit rate of the full screen: of about 220,000 compounds, about 2,000 (0.91%) were called active. Roughly 2% stayed inconclusive and do not appear here. Cut-off read from the data, not from the text of the source: inconclusive = inhibition above about 80% without an active follow-up result; inactive = below that; test concentration not stated here. Not all results are given here. Results with a measured potency or affinity are listed apart.

A short description of the assay: M. tuberculosis H37Rv growth inhibitors, H37Rv strain (AID 1626).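 Note: bacteria incubated seven days before Alamar blue readout; 0% = bacteria only wells and 100% = bacteria with antibiotic wells.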 The note with it: stronger effect = higher value, concentration not given here.
As to `O=C(CO/N=C/c1ccccc1OC(F)F)NCc1ccco1`, the inhibition is -2.9% (inactive).

With `O=S(=O)(c1ccc(Cl)nc1)N1CCN(c2ncccn2)CC1`, the inhibition is -8.21% (inactive).

Take `CN(C)CCCNc1ncc(C(F)(F)F)cc1Cl`: the inhibition was 4.38% (inactive).

Regarding `CC1=C(C(=O)Nc2ccc(C)cc2C)C(c2ccc(Cl)cc2)n2nc(C(=O)OC(C)C)nc2N1` (centres undefined), the inhibition is 5.54% (inactive).

For the compound `CN(C)CCNC(=O)/C(=C/c1ccc(-c2ccc(Cl)cc2)o1)NC(=O)c1ccccc1`, the inhibition is 10.2% (inactive).

Turning to `CN(C)CCCNC(=O)/C(=C\c1ccc(-c2ccc(Br)cc2)o1)NC(=O)c1ccccc1`, the inhibition is 6.54% (inactive).

As for `CN(C)CCNC(=O)/C(=C/c1ccc(-c2cccc(Cl)c2)o1)NC(=O)c1ccccc1`, the inhibition is 5.87% (inactive).

Turning to `CN(C)CCCNC(=O)/C(=C\c1ccc(-c2cccc([N+](=O)[O-])c2)o1)NC(=O)c1ccccc1`, the inhibition was -5.38% (inactive).

On to `COC(=O)C1=C(c2cc3ccccc3s2)C[C@@H]2CC[C@H]1N2C(=O)NCCCOC(C)C`, for which the inhibition was -2.33% (inactive).

As to `Cc1cccc(/N=C/c2c(C)[nH]n(-c3ccccc3)c2=O)n1`, the inhibition was -10.6% (inactive).

Consider `O=C(Cn1nc(CNc2ccc(Cl)cc2)[n+]2c1CCCCC2)c1ccccc1`, for which the inhibition is 9.42% (inactive).

Take `O=C(Cn1nc(CNc2ccc(Br)cc2)[n+]2c1CCCCC2)c1ccc([N+](=O)[O-])cc1`: the inhibition was 28.2% (inactive).

In the case of `COC(=O)CN1C(=O)[C@@H]2[C@H](C1=O)[C@@H]1CC(C(=O)OC)=C[C@@H](C(=O)OC)[C@@H]3C1=C(C(=O)[C@@]3(C)NC(=O)c1ccccc1)[C@@H]2C`, the inhibition was -6.86% (inactive).

Regarding `CS(=O)(=O)N(CCc1ccccc1)CC(=O)NCc1ccccc1Cl`, the inhibition was 6% (inactive).

For `COc1ccc(CSc2nnc(C)n2N)cc1Br`, the inhibition is -9.64% (inactive).

Turning to `COc1cc(/C=C(\NC(C)=O)C(=O)NC(C)(C)C)ccc1OC(C)=O`, the inhibition was -3% (inactive).

As to `COC(=O)CSc1nc(N)c(C#N)c(-c2ccc(O)cc2)c1C#N`, the inhibition is -2.05% (inactive).

For `CCCOC(=O)CSc1nc(N)c(C#N)c(CC)c1C#N`, the inhibition was -6.1% (inactive).

In the case of `CCOC(=O)CSc1nc(C)cc(C)c1C#N`, the inhibition was -7.74% (inactive).

For the compound `COC(=O)CSc1nc(N)c(C#N)c(C(C)C)c1C#N`, the inhibition is 0.87% (inactive).

As to `COc1ccc(N(CC(=O)Nc2c(C)n(C)n(-c3ccccc3)c2=O)S(=O)(=O)c2ccc(F)cc2)cc1`, the inhibition is -0.85% (inactive).

`CC(C)OC(=O)CSc1nnc(-c2cnccn2)n1-c1ccccc1`: the inhibition is -8.06% (inactive).

For `CC(NC(=S)Nc1ccc([N+](=O)[O-])cc1)c1ccncc1` (centres undefined), the inhibition was 2.79% (inactive).

With `CC(C)(C)Nc1nc(SCc2ccccc2)nc(N2CCOCC2)n1`, the inhibition was 1.1% (inactive).

`O=C(NCc1ccco1)C(=O)NCC1OCCN1S(=O)(=O)c1ccc(F)cc1` (centres undefined): the inhibition was 0.03% (inactive).

For `Nc1c2c(nc3ccccc13)N(C1CCCCC1)CC2`, the inhibition is 1.71% (inactive).

`Nc1c2c(nc3ccc(Br)cc13)N(c1ccccc1)CC2`: the inhibition was 14.3% (inactive).

As for `CCOC(=O)c1cnn(-c2nc3c(C)cccc3s2)c1C`, the inhibition was -7.79% (inactive).

As to `COC(=O)c1cnn(-c2nc3c(C)cccc3s2)c1C`, the inhibition was -0.32% (inactive).

`O=C(O)COCc1nc2ccccc2s1`: the inhibition is 0.38% (inactive).

Turning to `O=C(Nc1cccc(Cl)c1N1CCOCC1)c1ccc([N+](=O)[O-])o1`, the inhibition is 1.19% (inactive).

For `O=C(Nc1cccc(Cl)c1N1CCCCC1)c1ccc(N2CCOCC2)c([N+](=O)[O-])c1`, the inhibition is 2.9% (inactive).

Consider `CCCC(=O)N1CCN(c2ccc(NC(=O)c3ccc(Br)o3)cc2)CC1`, for which the inhibition was -2.24% (inactive).

With `CCCC(=O)N1CCN(c2ccc([N+](=O)[O-])cc2Cl)CC1`, the inhibition was 6.77% (inactive).

For the compound `CCCC(=O)N1CCN(c2ccc(NC(=O)c3cc4ccccc4o3)cc2Cl)CC1`, the inhibition was 11% (inactive).

Regarding `CC(=O)N1CCN(c2ccc(NC(=O)c3ccc(N4CCCC4)c([N+](=O)[O-])c3)cc2Cl)CC1`, the inhibition was 44.6% (inactive).

For the compound `O=C(Nc1ccc(N2CCOCC2)c(Cl)c1)c1ccc(Br)o1`, the inhibition was 5.36% (inactive).

Consider `CCCC(=O)N1CCN(c2ccc(NC(=O)c3ccco3)cc2)CC1`, for which the inhibition is -4.48% (inactive).

Turning to `O=C(O)c1ccc(NC(=O)C2C3CCC(C3)C2C(=O)O)cc1` (centres undefined), the inhibition is 0.17% (inactive).

Regarding `Cn1nc(-c2ccccc2)cc1NC(=O)Nc1ccc(C(C)(C)C)cc1`, the inhibition was 8.89% (inactive).

With `Cn1ncc(Br)c1NC(=O)Nc1ccc(OC(F)(F)F)cc1`, the inhibition is 5.76% (inactive).

On to `COc1ccc(S(=O)(=O)N2CCCC(C(=O)NCc3ccncc3)C2)cc1` (centres undefined), for which the inhibition is -3.7% (inactive).

Regarding `CN(C)/C=C/C(=O)c1ccc(N2CCN(c3ncc(C(F)(F)F)cc3Cl)CC2)cc1`, the inhibition was -11.4% (inactive).

With `CCOC1(OCC)C(c2ccc(N)cc2)C(C#N)(C#N)C1(OCC)OCC` (centres undefined), the inhibition is -7.48% (inactive).

For the compound `CC(C)(C)S(=O)(=O)c1cnc(-c2ccccn2)nc1N`, the inhibition was -8.12% (inactive).

In the case of `OCC#CCSc1nnc(-c2ccncc2)o1`, the inhibition is -1.67% (inactive).

For the compound `COc1ccc(-c2nnc(SCC(=O)c3cccs3)o2)cc1`, the inhibition was 12.7% (inactive).

As for `O=C(CSc1nnc(-c2ccncc2)o1)c1cccc([N+](=O)[O-])c1`, the inhibition was -6.49% (inactive).

Turning to `COc1ccc(-c2nnc(SCC#CCO)o2)cc1OC`, the inhibition was -8.82% (inactive).

Turning to `O=C(CSc1nnc(-c2cccs2)o1)c1cccs1`, the inhibition was 11.9% (inactive).

`O=C(OCC#CCSc1nnc(-c2cccc3ccccc23)o1)c1cccs1`: the inhibition is 60.9% (inactive).

For the compound `O=C(NCCSc1ccccc1)c1ccccc1`, the inhibition is -18.6% (inactive).

For `O=C(c1ccco1)[C@@H]1[C@@H]2C(=O)N(c3ccccc3)C(=O)[C@@H]2C2c3ccccc3C=CN21` (some centres undefined), the inhibition is -13.4% (inactive).

With `COc1ccc(C)cc1S(=O)(=O)N(CC(=O)Nc1cccc([N+](=O)[O-])c1)c1ccccc1`, the inhibition was 0.46% (inactive).

Regarding `Cc1cc(N2CCN(c3cccc(C)c3C)CC2)nc(-c2ccccc2)n1`, the inhibition is 6.21% (inactive).

Turning to `CC(C)(C)C(=O)Nc1nnc(Cc2ccccc2)s1`, the inhibition is 10.8% (inactive).

For the compound `CCOC(=O)CSc1nc2ccccc2c(=O)n1CC(C)C`, the inhibition is 7.35% (inactive).

Regarding `CCOC(=O)C1(CCOc2ccccc2)CCN(Cc2ccc(-n3cccn3)cc2)CC1`, the inhibition was 4.73% (inactive).

On to `CCOC(=O)C1(CCOc2ccccc2)CCN(Cc2cccc(-n3cccn3)c2)CC1`, for which the inhibition was -2.65% (inactive).
